Values without a mark were called inactive. Records with an inconclusive call do not appear. Where a call stands in place of a potency, no number is given. The source made the active and inactive calls. Unless noted, calls follow the shape of the dose curve; as a rule, active = well fitted curve in the direction sought with a large enough effect in the repeat runs; inconclusive = weak or mixed curves; inactive = no such curve, though single readings can be large; an effect the other way counts as inactive or inconclusive.
How the values were obtained:
[1] = A CellTox Green Cytotoxicity Assay to monitor cytotoxicity in HEK293 cells - 8 hour (AID 1224884); conditions: CellTox Green fluorescence; series mostly up to 76.8 µM; also: nearly all actives have a fitted effect of over 35% in size; also: potency is read from the fitted curve at half-maximal effect
Procedure, shortened: (§1)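 HEK293 cells, 600/well, were preincubated 5 hours and then exposed to compounds at 37 C for up to 40 hours. A cell-impermeant cyanine dye staining dead-cell DNA was read by fluorescence at 0, 8, 16, 24, 32 and 40 h time points.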

[2] = qHTS RealTime-Glo MT Cell Viability Assay in HEK293 cells - 8 hour (AID 1224887); conditions: RealTime-Glo luminescence; series mostly up to 76.8 µM; also: nearly all actives have a fitted effect of over 50% in size; also: potency is read from the fitted curve at half-maximal effect
Procedure, shortened: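 600 cells/well were plated with the nonlytic NanoLuc/prosubstrate reagent, pre-incubated 5 h, then given 23 nL of compound in DMSO. Incubation at 37 C for 40 h, with luminescence from viable-cell-reduced substrate read repeatedly from 0 h.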

[3] = A CellTox Green Cytotoxicity Assay to monitor cytotoxicity in HEK293 cells - 16 hour (AID 1224888); conditions: CellTox Green fluorescence; series mostly up to 76.8 µM; also: nearly all actives have a fitted effect of over 35% in size; also: potency is read from the fitted curve at half-maximal effect
Procedure, shortened: as §1

[4] = qHTS RealTime-Glo MT Cell Viability Assay in HepG2 cells - 0 hour (AID 1224889); conditions: RealTime-Glo luminescence; series mostly up to 76.8 µM; also: nearly all actives have a fitted effect of over 50% in size; also: potency is read from the fitted curve at half-maximal effect
Procedure, shortened: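 HepG2 cells (600/well) were dispensed with RealTime-Glo reagents, incubated 5 h at 37 °C, then treated with compounds in DMSO for up to 40 h. Nonlytic NanoLuc luminescence reflecting viable cells was read at each stated time point.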

[5] = A CellTox Green Cytotoxicity Assay to monitor cytotoxicity in HepG2 cells - 8 hour (AID 1224890); conditions: CellTox Green fluorescence; series mostly up to 76.8 µM; also: nearly all actives have a fitted effect of over 45% in size; also: potency is read from the fitted curve at half-maximal effect
Procedure, shortened: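 HepG2 cells, 600/well, preincubated 5 h with CellTox Green dye, then exposed to Tox21 compounds in DMSO at 37 C for up to 40 h. Dead-cell DNA fluorescence read at the indicated time point.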

[6] = qHTS assay to identify small molecule antagonists of the estrogen receptor alpha (ER-alpha) signaling pathway using the BG1 cell line in the presence of 0.1 nM 17-beta-estradiol - cell viability counter screen (AID 1259241); conditions: VM7Luc4E2 (BG1) viability, CellTiter-Fluor protease, 22 h, 0.1 nM estradiol agonist added; series mostly up to 92.4 µM; also: nearly all actives have a fitted effect of over 40% in size; also: potency is read from the fitted curve at half-maximal effect
Procedure, shortened: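 The cell line endogenously expresses full-length ER-alpha and carries four EREs driving luciferase. Cells are cultured 5 days hormone-free, treated 22 hr with compounds and 0.1 nM estradiol, then viability is read by fluorescence.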

[7] = qHTS assay to identify small molecule antagonists of the androgen receptor (AR) signaling pathway using the MDA cell line in the presence of 0.5 nM R1881 - cell viability counter screen (AID 1259242); conditions: MDA-kb2 viability, CellTiter-Fluor protease fluorescence, 16 h; series mostly up to 92.4 µM; also: nearly all actives have a fitted effect of over 45% in size; also: potency is read from the fitted curve at half-maximal effect
Procedure, shortened: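 MDA-kb2 cells (MMTV-luciferase, AR/GR responsive) were treated with compounds plus 0.5 nM R1881 (final) for 16 hr at 37C, 0% CO2. Viability was then read in the same wells as live-cell protease fluorescence (CellTiter-Fluor, 30 min).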

[8] = molecular target: Estrogen receptor (Homo sapiens) (UniProt P03372); experiment: qHTS assay to identify small molecule antagonists of the estrogen receptor alpha (ER-alpha) signaling pathway using the BG1 cell line in the presence of 0.1 nM 17-beta-estradiol (AID 1259244); conditions: VM7Luc4E2 (BG1) ERE-luciferase, antagonist mode, 0.1 nM E2, 22 h; series mostly up to 92.4 µM; also: nearly all actives have a fitted effect of over 50% in size; also: potency is read from the fitted curve at half-maximal effect
Estrogen receptor (Homo sapiens), sequence (P03372 whole entry, looked up): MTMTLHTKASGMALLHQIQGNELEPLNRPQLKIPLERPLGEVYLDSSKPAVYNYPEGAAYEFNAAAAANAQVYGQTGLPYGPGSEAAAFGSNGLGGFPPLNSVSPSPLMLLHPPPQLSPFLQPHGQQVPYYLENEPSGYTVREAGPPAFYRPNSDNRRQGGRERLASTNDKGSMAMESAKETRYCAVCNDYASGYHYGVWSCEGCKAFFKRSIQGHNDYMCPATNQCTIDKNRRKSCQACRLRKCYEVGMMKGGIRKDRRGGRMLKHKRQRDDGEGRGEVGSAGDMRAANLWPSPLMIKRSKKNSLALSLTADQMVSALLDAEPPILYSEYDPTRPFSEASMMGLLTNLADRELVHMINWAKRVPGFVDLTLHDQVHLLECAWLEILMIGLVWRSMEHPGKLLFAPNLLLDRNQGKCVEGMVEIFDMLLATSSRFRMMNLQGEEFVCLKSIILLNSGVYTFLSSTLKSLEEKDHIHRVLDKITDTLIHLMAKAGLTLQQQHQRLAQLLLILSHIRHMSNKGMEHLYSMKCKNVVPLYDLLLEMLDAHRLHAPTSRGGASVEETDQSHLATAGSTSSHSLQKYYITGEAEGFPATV
Procedure, shortened: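 VM7Luc4E2 cells (endogenous full-length ER-alpha, 4×ERE-luciferase), kept 5 days in phenol red-free, charcoal-stripped FBS medium; 4,000 cells/well. Compounds added with 0.1 nM (final) 17beta-estradiol, 22 hr at 37C; luminescence read with ONE-Glo after 30 min.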

[9] = qHTS assay to identify small molecule phospholipidosis (PLD) inducers (AID 1259344; active = well fitted curve in the direction sought with a large enough effect; an effect the other way counts as inactive or inconclusive); conditions: HepG2 phospholipidosis, LipidTOX Red imaging, 24 h; series mostly up to 38.3 µM
Procedure, shortened: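 Fluorescent phospholipid staining (LipidTOX Red) measured by automated microscopy in fixed HepG2 cells after 24 h treatment; nuclei counterstained with Hoechst 33342; amiodarone as reference inducer.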

[10] = qHTS assay to identify small molecule HDAC inhibitors (AID 1259364); conditions: HCT-116 HDAC-Glo I/II luminescence, 2 h; series mostly up to 92.4 µM; also: nearly all actives have a fitted effect of over 45% in size; also: potency is read from the fitted curve at half-maximal effect
Procedure, shortened: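 Wild-type HCT-116 cells, plated overnight at 37 C, exposed to compounds 2 hr at 37 C; luminogenic HDAC-Glo substrate then added 30 min at room temperature. Luminescence reports relative endogenous class I/II HDAC activity.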

[11] = qHTS assay to identify small molecule agonists of the sonic hedgehog signaling (Shh) pathway - cell viability counter screen (AID 1259366); conditions: NIH/3T3 Gli1-Luc viability, CellTiter-Fluor, 24 h; series mostly up to 92.4 µM; also: nearly all actives have a fitted effect of over 50% in size; also: potency is read from the fitted curve at half-maximal effect
Procedure, shortened: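 Viability measured fluorometrically (CellTiter-Fluor, 1hr, 37C) in 3T3 Gli1-Luc reporter cells after 23hr compound exposure within a 24hr incubation at 37C/5% CO2.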

[12] = qHTS assay to identify small molecule antagonists of the sonic hedgehog signaling (Shh) pathway - cell viability counter screen (AID 1259367); conditions: NIH/3T3 Gli1-Luc viability, CellTiter-Fluor, 24 h; series mostly up to 92.4 µM; also: nearly all actives have a fitted effect of over 55% in size; also: potency is read from the fitted curve at half-maximal effect
Procedure, shortened: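 Using CellTiter-Fluor, viability of Gli1-Luc reporter 3T3 cells is read by fluorescence in the wells used for the Shh luciferase assay. Treatment lasts 23 hr with conditioned medium, then reagent 1 hr at 37C.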

[13] = qHTS assay to identify small molecule agonists of the sonic hedgehog signaling (Shh) pathway (AID 1259368; calls by dose curve;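 also: NIH/3T3-derived 3T3Gli1-Luc cells carrying a stable Gli1-driven firefly luciferase reporter; nearly all actives have a fitted effect of over 15% in size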); conditions: NIH/3T3 Gli1-Luc reporter, luciferase, 24 h; series mostly up to 92.4 µM
Procedure, shortened: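 NIH/3T3-derived 3T3Gli1-Luc cells with stably integrated Gli1-driven firefly luciferase, 2,000 cells/well, compounds added after 4 hr. Incubated 24 hr at 37C, 5% CO2; luminescence read after 30 min with luciferase reagent at room temperature.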

[14] = qHTS assay to identify small molecule antagonists of the sonic hedgehog signaling (Shh) pathway (AID 1259369; calls by dose curve; also: nearly all actives have a fitted effect of over 45% in size; also: potency is read from the fitted curve at half-maximal effect); conditions: NIH/3T3 Gli1-Luc reporter, Shh antagonist, luminescence 24 h; series mostly up to 92.4 µM
Procedure, shortened: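 NIH/3T3-derived Gli1-Luc reporter cells plated 4 h, dosed with compound, then stimulated with conditioned medium for 24 h at 37 C. Firefly luciferase luminescence read after 30 min with detection reagent at room temperature.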

[15] = molecular target: Estrogen receptor beta (Homo sapiens) (UniProt Q92731); experiment: qHTS assay to identify small molecule antagonists of the estrogen receptor beta (ER-beta) signaling pathway (AID 1259378; active = well fitted inhibition curve with a large enough effect in the signal ratio in the repeat runs, not every such curve was filed as active; the % refers to the signal ratio; also: potency is read from the fitted curve at half-maximal effect); conditions: ER-beta-UAS-bla HEK293T, beta-lactamase FRET ratio, 16 h; series mostly up to 92.4 µM
Estrogen receptor beta (Homo sapiens), sequence (Q92731 whole entry, looked up): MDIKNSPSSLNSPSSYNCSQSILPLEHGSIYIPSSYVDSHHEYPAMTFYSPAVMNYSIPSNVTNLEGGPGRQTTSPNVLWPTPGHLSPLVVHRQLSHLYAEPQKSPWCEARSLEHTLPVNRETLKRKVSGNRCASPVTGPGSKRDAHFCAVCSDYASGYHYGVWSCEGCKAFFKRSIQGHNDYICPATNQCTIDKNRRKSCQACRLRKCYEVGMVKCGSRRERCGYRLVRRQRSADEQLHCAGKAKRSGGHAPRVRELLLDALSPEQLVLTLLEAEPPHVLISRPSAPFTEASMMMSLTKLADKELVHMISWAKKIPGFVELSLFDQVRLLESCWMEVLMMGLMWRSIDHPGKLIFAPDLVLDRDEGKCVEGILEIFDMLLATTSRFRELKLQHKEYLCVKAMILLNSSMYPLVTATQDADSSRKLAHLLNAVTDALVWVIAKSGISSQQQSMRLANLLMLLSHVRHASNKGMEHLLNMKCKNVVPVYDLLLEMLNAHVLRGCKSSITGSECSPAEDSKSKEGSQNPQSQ
Procedure, shortened: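 Antagonist mode: compounds added to beta-lactamase reporter HEK293T ER-beta-UAS cells stimulated with E2 (1nM final), 16 hr at 37C. LiveBLAzer B/G FRET substrate, 2 hours room temperature, fluorescence read-out.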

[16] = qHTS RealTime-Glo MT Cell Viability Assay in HEK293 cells - 24 hour (AID 1224886); conditions: RealTime-Glo luminescence; series mostly up to 76.8 µM; also: nearly all actives have a fitted effect of over 50% in size; also: potency is read from the fitted curve at half-maximal effect
Procedure, shortened: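 HEK293 cells seeded with NanoLuc/prosubstrate reagent, rested 5 h at 37 C, then dosed and kept at 37 C up to 40 h. Nonlytic real-time luminescence from viable cells read at 0, 8, 16, 24, 32 and 40 h.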

[17] = molecular target: Androgen receptor (Homo sapiens) (UniProt P10275); experiment: qHTS assay to identify small molecule antagonists of the androgen receptor (AR) signaling pathway using the MDA cell line in the presence of 0.5 nM R1881 (AID 1259243); conditions: MDA-kb2 MMTV-luciferase, R1881 0.5 nM, 16 h; series mostly up to 92.4 µM; also: nearly all actives have a fitted effect of over 50% in size; also: potency is read from the fitted curve at half-maximal effect
Androgen receptor (Homo sapiens), sequence (P10275 whole entry, looked up): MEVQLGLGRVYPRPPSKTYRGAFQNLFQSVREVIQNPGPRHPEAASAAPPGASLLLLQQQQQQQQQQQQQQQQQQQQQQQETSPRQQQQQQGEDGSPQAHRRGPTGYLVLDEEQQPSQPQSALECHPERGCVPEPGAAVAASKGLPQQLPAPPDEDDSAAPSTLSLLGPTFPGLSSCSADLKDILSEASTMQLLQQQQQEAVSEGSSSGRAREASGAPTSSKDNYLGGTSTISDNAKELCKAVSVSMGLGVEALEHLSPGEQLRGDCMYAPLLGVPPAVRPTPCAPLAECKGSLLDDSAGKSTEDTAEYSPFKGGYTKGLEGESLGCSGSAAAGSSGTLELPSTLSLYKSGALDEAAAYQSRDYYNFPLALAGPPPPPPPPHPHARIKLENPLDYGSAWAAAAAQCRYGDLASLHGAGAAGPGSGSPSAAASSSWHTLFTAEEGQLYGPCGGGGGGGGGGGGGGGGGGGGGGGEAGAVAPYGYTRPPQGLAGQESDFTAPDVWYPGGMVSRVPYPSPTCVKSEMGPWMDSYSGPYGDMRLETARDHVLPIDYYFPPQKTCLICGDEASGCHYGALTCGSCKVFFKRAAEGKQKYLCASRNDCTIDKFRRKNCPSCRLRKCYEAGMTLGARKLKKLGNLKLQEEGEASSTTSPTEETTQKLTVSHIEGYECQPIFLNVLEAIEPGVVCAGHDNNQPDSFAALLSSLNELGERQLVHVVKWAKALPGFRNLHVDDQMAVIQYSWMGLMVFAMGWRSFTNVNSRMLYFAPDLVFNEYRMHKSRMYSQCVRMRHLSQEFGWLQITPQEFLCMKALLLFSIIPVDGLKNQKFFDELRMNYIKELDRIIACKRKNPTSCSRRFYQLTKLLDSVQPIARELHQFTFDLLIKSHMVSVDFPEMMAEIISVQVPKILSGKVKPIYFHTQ
Procedure, shortened: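 MDA-kb2 cells (MMTV-luciferase, responsive to AR and GR) at 3,000/well, rested 5 h at 37C, 0% CO2, then given compounds plus 0.5 nM R1881 (final) for 16 hr. Luciferase read with ONE-Glo after 30 min at room temperature.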

[18] = qHTS assay to identify small molecule HDAC inhibitors - cell viability counter screen (AID 1259365); conditions: HCT-116 viability, CellTiter-Glo ATP luminescence, 2 h; series mostly up to 92.4 µM; also: nearly all actives have a fitted effect of over 50% in size
Procedure, shortened: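 Viability readout: CellTiter-Glo luminescence. Wild-type HCT-116 cells, 2hr compound treatment following overnight attachment at 37 C.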

[19] = molecular target: Estrogen receptor beta (Homo sapiens) (UniProt Q92731); experiment: qHTS assay to identify small molecule agonists of the estrogen receptor beta (ER-beta) signaling pathway (AID 1259377; active = well fitted activation curve with a large enough effect in the signal ratio in the repeat runs, not every such curve was filed as active; the % refers to the signal ratio); conditions: ER-beta-UAS-bla HEK293T, beta-lactamase FRET ratio, 16 h; series mostly up to 92.4 µM
Procedure, shortened: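 A UAS-controlled beta-lactamase reporter in ER-beta-UAS-bla HEK293T cells reports receptor activation. Compounds act for 16 hr at 37C in 2% charcoal-stripped serum, and a FRET substrate is read by fluorescence after 2 hours.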

Compound | Potency [1] | Potency [2] | Potency [3] | Potency [4] | Potency [5] | Potency [6] | Potency [7] | Potency [8] | Potency [9] | Potency [10] | Potency [11] | Potency [12] | Potency [13] | Potency [14] | Potency [15] | Potency [16] | Potency [17] | Potency [18] | outcome [19]
CN(C/C=C/c1ccccc1)Cc1cccc2ccccc12 | 19 µM (active) | inactive | 19 µM (active) | inactive | 23.9 µM (active) | inactive | inactive | inactive | inactive | inactive | inactive | inactive | inactive | inactive | inactive |  |  |  | 
COc1cc(/C=C/C(=O)CC(=O)/C=C/c2ccc(O)c(OC)c2)ccc1O | 49.3 µM (active) | 6.96 µM (active) | 49.3 µM (active) |  | 49.3 µM (active) | inactive |  |  | inactive | inactive | 30.8 µM (active) | 24.5 µM (active) |  | 8.69 µM (active) |  | 31.1 µM (active) | 15.4 µM (active) |  | 
Cc1ccc(Cl)c(N)c1Cl | inactive | inactive | inactive | inactive | inactive | inactive | inactive |  |  |  |  | 61.1 µM (active) | inactive | 21.7 µM (active) | inactive | inactive |  | inactive | 
Cc1cc(Br)ccc1NC(=O)CCl | inactive | 24.5 µM (active) | inactive | inactive | inactive | 61.1 µM (active) | 48.6 µM (active) | inactive |  | inactive | 9.69 µM (active) | 19.3 µM (active) | inactive | 4.33 µM (active) |  | 30.9 µM (active) |  | inactive | 
CO[Si](OC)(c1ccccc1)c1ccccc1 | inactive | inactive | inactive | inactive | inactive |  | inactive |  |  | inactive |  | 43.3 µM (active) | inactive | 21.7 µM (active) | inactive | inactive |  | inactive | 
CC(C)(c1ccc(Oc2ccc(N)cc2)cc1)c1ccc(Oc2ccc(N)cc2)cc1 | inactive |  | inactive | inactive | inactive | inactive |  | 61.1 µM (active) |  | inactive | inactive | inactive | inactive |  |  |  |  | inactive | 
Nc1cccnc1N | inactive | inactive |  | inactive | inactive |  | inactive | inactive |  | inactive |  |  | inactive |  |  |  |  | inactive | 
COc1cc(OC)nc(NC(=O)NS(=O)(=O)Nc2ccccc2C(=O)N(C)C)n1 | inactive | inactive |  | inactive | inactive | inactive | inactive | inactive |  | inactive | inactive | inactive | inactive |  | inactive | inactive |  | inactive | 
COc1c(Br)cc(Br)c(C)c1Br | inactive | inactive | inactive | inactive | inactive | inactive | inactive |  |  | inactive | inactive | inactive | inactive | inactive |  | inactive |  | inactive | 
CCCCCCCCCCCCCCCCCCNC(=O)OC1CCN(C(=O)OC[C@H](COC(=O)N(Cc2cccc[n+]2CC)C(=O)c2ccccc2OC)OC)CC1 | 26.8 µM (active) | 21.3 µM (active) |  | inactive |  | inactive |  | 29.8 µM (active) |  | inactive | inactive | inactive | inactive | 26.6 µM (active) |  | 10.7 µM (active) | 23.7 µM (active) | inactive | 
CCOC(=O)[C@H](O)[C@@H](O)C(=O)OCC | inactive | inactive |  | inactive | inactive | inactive | inactive | inactive |  | inactive | inactive | inactive | inactive | inactive | inactive | inactive | inactive | inactive | 
CC(=O)Nc1ccc(N=Nc2cc(C)ccc2O)cc1 | inactive | inactive |  | inactive | inactive | inactive |  | inactive |  | 2.73 µM (active) | inactive |  |  | 15.4 µM (active) |  | inactive | inactive | inactive | 
C=CCc1cc(S(=O)(=O)c2ccc(O)c(CC=C)c2)ccc1O | inactive | 24.5 µM (active) |  |  | inactive | inactive | inactive | 61.1 µM (active) |  | inactive |  | 24.3 µM (active) | inactive | inactive |  | 27.5 µM (active) | inactive | inactive | 
CCN(CC)c1ccc(C=O)c(O)c1 | inactive | inactive | inactive | inactive | inactive | inactive | inactive | inactive |  | inactive | inactive | inactive | inactive | inactive |  | inactive |  | inactive | 
CC(C)=NNC(N)=S | inactive | inactive |  | inactive |  | inactive | inactive | inactive |  | inactive | inactive |  | inactive | 13.7 µM (active) |  | inactive |  | inactive | inactive
Cc1cc(F)ccc1-c1cc(N2CC[C@@H](O)[C@H]2CO)ncc1N(C)C(=O)C(C)(C)c1cc(C(F)(F)F)cc(C(F)(F)F)c1 | inactive | 34.1 µM (active) |  | 1.71 µM (active) |  | inactive | inactive |  |  | inactive | 42.6 µM (active) |  | inactive |  | 19 µM (active) | 17.1 µM (active) | 38 µM (active) | inactive | 
